Shown are actives, neighbours in structure and some others; about 22% of the full set was active somewhere.
Measles CPE: protection of cells from measles virus; Measles virus-infected cells, CPE protection, absorbance; protection (pct of control), % at 4 µM; 140,000 compounds, 1.5% hits; in the data active = protection mostly above about 24%, no sharp cut-off; inactive = mostly below about 26%
CYP2C19 activ: increases human CYP2C19 enzyme activity; recombinant CYP2C19, luciferin-H EGE luminescence; active compounds read high; 0 = fully inhibited enzyme, 1 = untreated enzyme; AID 1025; P33261; activation factor at 5 µM; 96,000 tested, under 10 active;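 active = activation factor of at least 2 at 5 µM in the primary screen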
CYP2C9 activ: activators of human CYP2C9 | P11712 | recombinant CYP2C9, luciferin-H conversion, luminescence; active compounds read high; factor 1 = untreated enzyme, 0 = blocked | activation factor at 5 µM | 96,000 compounds, 1.4% hits;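 active = activation factor of 2 or more for CYP2C9 at a 5 µM dose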
Target sequence (P11712 whole entry, looked up): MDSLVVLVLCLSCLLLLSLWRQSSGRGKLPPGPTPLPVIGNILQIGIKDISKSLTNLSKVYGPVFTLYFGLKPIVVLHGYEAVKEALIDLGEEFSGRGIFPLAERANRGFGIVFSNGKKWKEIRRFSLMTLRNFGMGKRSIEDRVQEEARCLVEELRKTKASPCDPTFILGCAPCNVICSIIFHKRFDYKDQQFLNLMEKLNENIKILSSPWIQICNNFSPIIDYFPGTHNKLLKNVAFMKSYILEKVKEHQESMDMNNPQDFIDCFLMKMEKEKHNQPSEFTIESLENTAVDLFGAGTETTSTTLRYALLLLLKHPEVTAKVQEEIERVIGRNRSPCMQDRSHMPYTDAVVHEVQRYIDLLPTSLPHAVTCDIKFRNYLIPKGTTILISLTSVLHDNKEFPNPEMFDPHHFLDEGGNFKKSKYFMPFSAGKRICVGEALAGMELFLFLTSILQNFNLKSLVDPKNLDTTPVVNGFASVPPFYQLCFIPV
CYP2C19 inh: blocks human cytochrome P450 2C19 | P33261 | CYP2C19 Supersomes, luciferin-H EGE luminescence, 30 min | inhibition, % at 5 µM | 96,000 compounds, 21% hits;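 active = CYP2C19 inhibition above a set limit at 5 µM in the primary screen, cut at about 50% in these data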
CYP2C9 inh: inhibitors of human CYP2C9; P11712; CYP2C9 Supersomes, luciferin-H conversion, luminescence; inhibition, % at 5 µM; 96,000 compounds, 20% hits;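 active = blocking of liver enzyme CYP2C9 beyond about 50% at 5 µM, limit read from the data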
Each line names hits and unclear results; the compound was inactive in the other large screens.

CC(=O)N1CCC(Nc2ccc(C)cc2)CC1	CYP2C9 inh 53.5
COC(=O)c1ccc(C2C(C(C)=O)=C(C)Nc3ncnn32)cc1 (centres undefined)	CYP2C19 inh 96
CCOC(=O)c1cnc2c(C)c(Cl)ccc2c1Nc1ccc(S(=O)(=O)Nc2ncccn2)cc1	none (no result: CYP2C19 activ, CYP2C9 activ, CYP2C19 inh, CYP2C9 inh)
C=CCNC(=S)NNC(=O)C(CCCC)CC(C)(C)O (centres undefined)	none (no result: CYP2C19 activ, CYP2C9 activ, CYP2C19 inh, CYP2C9 inh)
Cc1c(/C=C/C(=O)c2ccccc2)cnn1C	none
CCOC(=O)c1ccc(NS(=O)(=O)c2ccc3c(c2)CCCN3C(C)=O)cc1	CYP2C9 inh 72
N#Cc1cccc(NC(=O)NCCc2c[nH]c3ccccc23)c1	none (no result: CYP2C19 activ, CYP2C9 activ, CYP2C19 inh, CYP2C9 inh)
C/C(Cl)=C\Cn1c(NCCCn2ccnc2)nc2c1c(=O)n(C)c(=O)n2C	CYP2C19 inh 77, CYP2C9 inh 100
O=C(NC(=S)NCCN1CCOCC1)c1ccccc1Br	none (no result: CYP2C19 activ, CYP2C9 activ, CYP2C19 inh, CYP2C9 inh)
COc1cc2c(cc1OC)C1=C(C#N)CC/C(=N\S(=O)(=O)c3cccc(Cl)c3)N1CC2	CYP2C9 inh 63
CC(C)OC(=O)C(C#N)c1nc2ccccc2nc1N1CCCC1 (centres undefined)	none (no result: CYP2C19 activ, CYP2C9 activ, CYP2C19 inh, CYP2C9 inh)
CC1CC(NC(=O)N(C)C)N(C)C(=O)N1 (centres undefined)	none (no result: CYP2C19 activ, CYP2C9 activ, CYP2C19 inh, CYP2C9 inh)
Cc1nc(-c2coc3c(CN(C)C)c(O)ccc3c2=O)cs1	Measles CPE 35
COC(=O)Cc1cc(=O)n2[nH]c(C(F)(F)F)nc2n1	none
CCOC(=O)c1c(C)[nH]c(C)c1C(=O)CSc1nc2ccccc2c(=O)n1-c1ccc(CC)cc1	none (no result: CYP2C19 activ, CYP2C9 activ, CYP2C19 inh, CYP2C9 inh)
COC(=O)C1=C(C)N(c2cccc(C)c2)C(=O)/C1=C\c1cccs1	CYP2C9 inh 50
CCOc1ccc2[nH]c(=O)c(CN(CCOC)C(=O)N3CCOCC3)cc2c1	none
CCN(CC(=O)Nc1ccccc1C(=O)OC)S(=O)(=O)c1ccccc1	CYP2C19 inh 80.5
Cc1cccc(C(C)C)c1NC(=O)C1CN(S(=O)(=O)c2ccccc2)CCN1S(=O)(=O)c1ccccc1 (centres undefined)	none (no result: CYP2C19 activ, CYP2C9 activ, CYP2C19 inh, CYP2C9 inh)
C/C(=N\NC(=O)c1nn(C)c(C)c1Br)c1cccc(NC(=O)c2ccoc2C)c1	none (no result: CYP2C19 activ, CYP2C9 activ, CYP2C19 inh, CYP2C9 inh)
CCOc1ccc(-c2nnn(CC(=O)NCc3ccco3)n2)cc1	none
Clc1cccc(Cl)c1CON/C=N/c1ncnc2sccc12	none
COc1ccc(C)cc1NC(=O)CSc1nnnn1Cc1ccccc1	none
N#CC1=C(N)NC(SCc2ccccc2)=C(C#N)C12CCCCC2	CYP2C19 inh 99.9, CYP2C9 inh 100.0
CNS(=O)(=O)c1cnccc1N1CCN(c2cccc(Cl)c2)CC1	CYP2C19 inh 58
CCc1ccccc1Nc1nc(N)nc(CSCC(=O)Nc2ccc(C)c(C)c2)n1	none (no result: CYP2C19 activ, CYP2C9 activ, CYP2C19 inh, CYP2C9 inh)
CCOC(=O)/C(=C\c1cccc(O)c1)c1nc2sc(C)c(C)c2c(=O)[nH]1	none (no result: CYP2C19 activ, CYP2C9 activ, CYP2C19 inh, CYP2C9 inh)
CCc1nc(Nc2ccc3c(c2)OCCO3)c2oc3ccccc3c2n1	none
CC(=O)Cc1nsc(NC(=O)c2cc(-c3cccc(C(F)(F)F)c3)oc2C)n1	none
CCCC(=O)Nc1nnc(Sc2ccc(N(C)C)cc2)s1	CYP2C19 inh 94
Cc1ccc2c(Cl)cc(Cl)c(OCC(=O)Nc3cc(C)on3)c2n1	CYP2C19 inh 50
C[C@@H]1NC(=O)c2cc([N+](=O)[O-])cc(I)c2OCC[C@@H](C(N)=O)NC(=O)[C@H](CCC(=O)O)NC1=O	none (no result: CYP2C19 activ, CYP2C9 activ, CYP2C19 inh, CYP2C9 inh)
O=C(CCc1ccccc1)NC(NC(=S)Nc1ccc(Br)cc1)C(Cl)(Cl)Cl (centres undefined)	CYP2C9 inh 97
O=c1oc2ccccc2cc1-c1csc(Cc2nc(-c3ccc(Br)cc3)cs2)n1	CYP2C19 inh 61.2, CYP2C9 inh 70.0
COc1cc(OC)c(OC)cc1/C=C/C(=O)c1ccc(NS(=O)(=O)c2ccc(C)cc2)cc1	none (no result: CYP2C19 activ, CYP2C9 activ, CYP2C19 inh, CYP2C9 inh)
c1ccc(C2CC(c3ccccc3)n3c(nc4ccccc43)N2)cc1 (centres undefined)	none (no result: CYP2C19 activ, CYP2C9 activ, CYP2C19 inh, CYP2C9 inh)
Cc1cc(CCCCCCCCc2cc(C)cc(=O)o2)oc(=O)c1	none (no result: CYP2C19 activ, CYP2C9 activ, CYP2C19 inh, CYP2C9 inh)
CCOC(=O)N1CCN(C(=O)CSc2nc(-c3cccc(C)c3)ns2)CC1	CYP2C9 inh 68.8
O=C(CSc1nncs1)Nc1cc(-c2ccccc2)nn1-c1ccccc1	none (no result: CYP2C19 activ, CYP2C9 activ, CYP2C19 inh, CYP2C9 inh)
C=CCOn1c(=O)c(-c2ccc(OC)c(OC)c2)[n+]([O-])c2ccccc21	none
CC1Cc2ccccc2N1C(=O)CCNS(=O)(=O)c1cccc2nsnc12 (centres undefined)	CYP2C19 inh 88

Bioassay records as filed in PubChem BioAssay.
